# Results filed as inconclusive are left out. A number with no mark means an inactive call. The source made the active and inactive calls. The call rests on the fitted dose curve; in most records, active means well fitted cell-killing curve with a large enough effect; inconclusive means small, poorly fitted or top-dose-only effect; inactive means flat fitted curve, though single readings scatter.
# Experiment: UWB1.289 Cancer Cell Toxicity qHTS against the NCATS CANVASS Library (AID 1347347); further: nearly all actives have a fitted effect of over 60% in size
# Details: UWB1.289 viability, CellTiter-Glo luminescence, 72 h; series mostly up to 38.3 µM; activity change, negative = cytotoxicity: at the top concentration; outcome: at the top concentration
# Source text: Natural products and their derivatives continue to be wellsprings of nascent therapeutic potential. However, many laboratories have limited resources for biological evaluation, leaving their previously isolated or synthesized compounds largely or completely untested. To address this issue, the Canvass library of natural products was assembled (https://tripod.nih.gov/canvass), in collaboration with academic and industry researchers, for quantitative high-throughput screening (qHTS) across a diverse set of cell-based and biochemical assays. The pure (>85% purity by liquid chromatography/mass spectrometry [LC/MS]) Canvass library of 346 natural products were submitted by 45 academic laboratories and companies around the world. We collected pure natural products to circumvent deconvolution and structure elucidation due to time and resource limitations. The library was formatted into 1536-well plates and evaluated in 50 qHTS (in an 11-pnt concentration series) bioassays with broad scope of disease-relevant mechanisms. The resulting data set from 50 different assays was then systematically analyzed to identify overall trends and specific natural products with interesting biological activities. Reported herein are the results of each individual qHTS and their corresponding assay protocol. National Center for Advancing Translational Sciences (NCATS), Rockville, MD National Institute of Health (NIH), Bethesda, Maryland
# Cancer Cell Toxicity protocol for cell lines COV-362, OV-KATE, OV-SAHO, UWB1.289, UWB1.289-WTBRCA1, HEK-293, HPAF-II, Panc-1005, SW1088, or U-118MG. 1. In a 1536 well, white solid bottom tissue culture plates (Corning 7494), corresponding cells (COV-362, OV-KATE, OV-SAHO, UWB1.289, UWB1.289-WTBRCA1, HEK-293, HPAF-II, Panc-1005, SW1088, or U-118MG) were dispensed in each well at a final concentration of 1000 cells / well (6uL volume) using the Multidrop Combi (Thermo Fisher Scientific) dispenser. 2. The plates were incubated for 4 hours at 37 degrees C/5% CO2/95% Rh. 3. Compounds were pin transferred (~23nL volume) via Wako Pin-tool (Wako Automation, Richmond VA) equipped with a 1536 pin head. The assay plates were treated with compounds in an 11-pnt concentration series with a final concentration range of […] to 85uM. 4. Bortezomib was used as a single dose control (0.5mM column 4, rows 1 - 32) at a final concentration of 1.9uM and as a 16pnt titration (1mM; 1:2 dilution; 16-points; n = 2; column 3, rows 1 - 32) with final concentration range of 0.1nM - 3.8uM. 5. The assay plates were incubated for 72 hours at 37 degrees C/5% CO2/95% Rh. 6. 3uL CellTiter-Glo detection reagent was then added to the plates (columns 2 - 48, rows 1 - 32) and incubated at room temperature for additional 15min. 7. Luminescence signal was acquired via the ViewLux plate reader (PerkinElmer) using a clear filter, 2 second exposure and 2x binning settings.
# On the % scale 0 is the no-effect control and ±100 the full control effect; potency means the concentration at half of the fitted maximal effect.
SMILES,"activity change, negative = cytotoxicity",Potency,outcome
Cc1cc(O)cc2oc(C[C@H](C)O)cc(=O)c12,-2.92%,,
CC(C)=CCC[C@@H](C)[C@@H]1CC[C@@]2(C)C[C@H]3C(C)=CC(=O)[C@@H]3/C(C=O)=C\C[C@H]12,,6.66 µM (active),
O=Cc1ccc2n1C[C@@]1(C[C@H](O)[C@@H](CO)O1)OC2,-1.84%,,
CC(=O)O[C@@H]1C=C2C(=O)OC[C@]2(O)[C@@]2(C)CCCC(C)(C)[C@H]12,,10.6 µM (active),
COC1C(O)C(OC(N)=O)C(Oc2ccc3c(O)c(NC(=O)c4ccc(O)c(CC=C(C)C)c4)c(=O)oc3c2C)OC1(C)C (stereo not given),5.25%,,
CCCCCC[C@H](CCCCC[C@@H](O)C(N)=O)OC(=O)[C@@H]1CC=CN1C(=O)c1ccccc1O,,6.66 µM (active),
C=C1C[C@@]23C=CC(=O)[C@@](C)(CCC(=O)Nc4c(O)ccc(C(=O)O)c4O)C2C[C@@H]1CC3O (stereo not given in full),4.45%,,
C=C1C(=O)O[C@H]2[C@H]1CC/C(CO)=C\CC[C@@]1(C)O[C@@H]21,,7.47 µM (active),
O=C(O)Cc1c[nH]c2ccccc12,3.73%,,
C=C(C)C(=O)O[C@H]1C[C@H](C)[C@@H](OC(C)=O)CC[C@@]2(C)O[C@@H]2[C@H]2OC(=O)C(COC(C)=O)=C12,,6.66 µM (active),
C=C1[C@H]2CC[C@@]3(C=CC(=O)[C@@](C)(CCC(=O)Nc4c(O)ccc(C(=O)O)c4O)C3C2)[C@H]1O (stereo not given in full),-17.1%,,
CO[C@@H]1[C@H](O)[C@@H](C)O[C@@H](OC[C@H]2/C=C/C=C/C(=O)C(C)C[C@H](C)C(O[C@@H]3O[C@H](C)CC4(OC(=O)O[C@@H]4C)C3O)[C@@H](C)/C=C/C(=O)OC2C)[C@@H]1OC (stereo not given in full),-7.12%,,
CCCCCCCCC[C@@H]1C[C@@H]2CC[C@H]3[C@@H](C(=O)OCCCCN=C(N)N)[C@@H](C)N=C(N1)N23,,10.3 µM (active),
COc1ccc(CCCc2cc(O)c(OC)c(O)c2)c(O)c1O,-8.8%,,
CC[C@@H]1C[C@@]2(CC)OC(=O)[C@@]3(CC)OC(=O)[C@@H]1[C@@H]23,9.03%,,
CC1C(=O)C23CCC1C[C@]21O[C@@H]2C(C)(C)C=CC(=O)[C@@]23COC1=O (stereo not given in full),,,inactive
OCc1ccc2ocnc2c1,-4.29%,,
C=C1C[C@@]23C=CC(=O)[C@@](C)(CCCC(C)C(=O)O)[C@@H]2C[C@@H]1CC3 (stereo not given in full),-17.2%,,
C=CC(=C)CC[C@]1(C)[C@H]2C[C@H](OC(=O)C(C)CC)C=C3[C@H](OC(C)=O)O[C@H](OC(C)=O)[C@@]32[C@H](OC)C[C@@H]1C (stereo not given in full),,3.44 µM (active),
CC(C)=CCC/C(C)=C/Cc1c(O)c(CC=C(C)C)c(O)c2c(=O)c3cc(O)ccc3oc12,,8.38 µM (active),

SMILES,"activity change, negative = cytotoxicity",Potency,outcome
CS/C=C/C(N)=O,5.37%,,
C=C1C[C@@]23C=CC(=O)[C@@](C)(CCC(=O)Nc4c(O)ccc(C(=O)O)c4O)C2C[C@@H]1CC3 (stereo not given in full),-9.48%,,
CN1CC[C@]2(c3cccc4c3N[C@@H]3N(C)CC[C@]43[C@@]34CCN(C)[C@@H]3Nc3ccccc34)c3ccccc3N[C@H]12,,18.8 µM (active),
O=Cc1ccc2n1C[C@@]1(OC2)O[C@H](CO)[C@@H](O)[C@@H]1O,-13.9%,,
O=C(O)[C@@]12COC3(O)C1CCN1CC[C@H]3[C@@H]1c1c2[nH]c2ccccc12,1.81%,,
COc1ccc([C@@H]2c3cc(OC)c(OC)cc3C(=O)C(C)C2C)cc1OC (stereo not given in full),-3.4%,,
C=C[C@]1(C)CC[C@@H]([C@H](C)C(=O)OCC)O1,-7.99% [at 22.9 µM],,
C/C=C/C(=O)[C@@H](C)C1=CC(=O)C2=C(O[C@@]34CC[C@H](O)C(C)(C)[C@@H]3CC[C@H](C)[C@@]4(C)C2)C1=O,,21.1 µM (active),
CC1(C)[C@H](Br)CC[C@]23C[C@]4(C)C(=O)CC12C[C@H]34,5.88%,,
C/C=C/C=C/C1(O)C2C=C3C(=O)CC45C(=O)C(O)=C(C)C(=O)C4C1C1(C(=O)C(O)=C(C)C(=O)C351)C2C (stereo not given),,,inactive
C[C@@H]1O[C@@H](Oc2c(-c3ccc(O)cc3)oc3cc(O)cc(O)c3c2=O)[C@H](O)[C@H](O)[C@H]1O,-7.25%,,
COc1ccc(/C=C2\COc3cc(O)ccc3C2=O)cc1,-20.2%,,
C[C@@]12CCC[C@@](C)(C(=O)O)[C@H]1C[C@@H](O)[C@]13C[C@H]4C[C@H](O[C@@]4(C)C1)[C@@H]23,-11.8%,,
O=C(O)CC1OC(=O)c2c(O)cccc21 (stereo not given),6.23%,,
CO[C@H]1/C=C/CC[C@@H](S[C@@H]2O[C@H](CO)[C@@H](O)[C@H](O)[C@H]2O)CC(=O)O[C@@H](/C(C)=C/[C@H](C)C(=O)CCCC2CC(=O)NC(=O)C2)[C@@H](C)[C@@H]1O,,2.98 µM (active),
Oc1ccc(/C=C2/c3cc(O)cc(O)c3C(c3ccc(O)cc3)[C@H]2c2cc(O)cc(O)c2)cc1 (stereo not given in full),,3.75 µM (active),
C/C(=C\[C@H](C)C(=O)CCCC1CC(=O)NC(=O)C1)[C@@H]1OC(=O)/C=C/CC/C=C/C[C@@H](O)[C@@H]1C,,2.11 µM (active),
CO[C@@H]1C[C@@H](C[C@H]2CC[C@H](C)[C@H]([C@@H](C)C(=O)O)O2)O[C@]2(O[C@](C)([C@H]3CC[C@@](C)([C@@H]4O[C@@H]([C@H]5O[C@](C)(O)[C@H](C)C[C@@H]5C)C[C@@H]4C)O3)C[C@H]2C)[C@@H]1C,,3.34 µM (active),
CC(C)(Br)[C@@H](Cl)C[C@H](Br)[C@](C)(Cl)/C=C/Br,,18.8 µM (active),
CC(O)/C=C/C1(O)C(C)(C)CC(O)CC1(C)O (stereo not given),,,inactive

# — PubChem BioAssay (NCATS)
